Cav32 inh: Cav3.2 calcium influx blockers – cell-based, Fluo-4 calcium fluorescence, FDSS, MLSMR library, primary screen; Voltage-dependent T-type calcium channel subunit alpha-1H (Homo sapiens), O95180; 100,000 tested, 4% active; B-score at 10 µM; Cav3.2-expressing cells; active compounds read low;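 active = single-dose well whose peak fluorescence ratio is a statistical outlier from its plate by either plate-standardised score or position-corrected B-score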
M1 ag: M1 muscarinic receptor agonists, primary screen, CHO-M1 cells, Fluo-4 calcium, agonist mode; Fluo-4 calcium fluorescence; active compounds read high; Muscarinic acetylcholine receptor M1; B-score at 10 µM; 64,000 tested, 3% active; AID 626, 2007;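 active = fluorescence rise, raw or as B-score row- and column-corrected plate score, outside the 99.7% band of its plate's samples, either direction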
M1 antagonist: antagonists of rat M1 muscarinic receptor; AID 628, 2007; Muscarinic acetylcholine receptor M1 (Rattus norvegicus), P08482; CHO-M1 cells, Fluo-4 calcium, ACh EC80 antagonist mode; active compounds read low; B-score at 10 µM; 64,000 tested, 3.4% active;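 active = calcium fluorescence response, raw or row-and-column corrected B-score, differing from the plate sample mean either way at a set confidence level, mostly lower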
PLAP activator: PLAP enzyme activators, biochemical, luminescence, HTS | Alkaline phosphatase, placental type (Homo sapiens), P05187 | AID 696, 2007 | activation fold at 20 µM | purified PLAP enzyme, luminescent substrate read-out; active compounds read high | 96,000 tested, 1.2% active; in the data active = activation fold above about 2
HER2 expr 66K: inhibitors of Her2 protein expression, primary screen, SKBR-3 cells, AlphaScreen, 66K library; 65,000 tested, 0.69% active; SKBR-3 HER2 protein level, 18-24 h; active compounds read low; HER2 level % of control, % at 10 µM; Receptor tyrosine-protein kinase erbB-2 (Homo sapiens), P04626;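 active = HER2 level under 5% of the carrier-only control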;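 note: 100% = DMSO carrier and 0% = 500 nM PU-H71 HSP90 inhibitor; lower value means stronger loss of Her2 protein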
M1 antag confirm: rat M1 muscarinic receptor antagonists, confirmation, CHO cells, Fluo-4 calcium, duplicate; shares compounds with M1 antagonist; calcium response (max-min fluorescence) at 10 µM; 1,700 tested, 43% active; ACh EC80 antagonism; active compounds read low;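 active = calcium response below the same-plate mean of wells given acetylcholine alone at its 80%-effect dose, minus 3 SD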;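 note: raw fluorescence intensity difference in arbitrary instrument units and not normalized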
mGluR4 antag: human mGluR4 response to M1 antagonist hits, M1 allosteric modulator project, cell-based, antagonist mode, secondary assay 1. CHO-mGluR4 calcium flux, Fluo-4 fluorescence, glutamate EC80; active compounds read low. shares compounds with M1 antagonist. fluorescence response (max-min) at 10 µM. 1,700 tested, 0.9% active;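 active = fluorescence response below the plate's average for near-maximal glutamate wells, less 3 SD of those wells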;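 note: raw unnormalized fluorescence span taken in the window right after glutamate addition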
* = called active by the depositor; . = no result shown. A selection: hits, their analogues and other compounds. The true share with any hit is near 7.9%.

SMILES	Cav32 inh	M1 ag	M1 antagonist	PLAP activator	HER2 expr 66K	M1 antag confirm	mGluR4 antag
Cn1c(COc2ccc3ccccc3c2)nnc1SCC(N)=O	1.2	-0.32	-0.16*	0.9	78	516	171
Clc1ccccc1CSc1nnc(-c2ccccn2)n1Cc1ccco1	-3.1	-0.21	-0.0095	1.2	97	.	.
COC(=O)Nc1snnc1C	0.33	.	.	1	.	.	.
CCn1c(=O)cc(OCC(=O)Nc2ccc(Cl)cn2)c2ccccc21	.	-0.36	-0.18	.	57	.	.
O=C1C(Cl)=C(N2CCCCCC2)C(=O)N1c1ccccc1	-1	0.13	-3.1*	1	57	219*	148
N#CC1=C(N)Oc2cc(Nc3ccccc3)ccc2C1c1ccncc1 (centres undefined)	-0.24	.	.	1.2	.	.	.
Cc1ccc(C2CC(=O)c3cnc(N4CCN(c5ccccc5)CC4)nc3C2)cc1 (centres undefined)	0.12	-1.7	-5.8*	0.9	89	622	240
O=C1CSC2(C(=O)N3CCCc4cccc2c43)N1c1cccc(C(F)(F)F)c1 (centres undefined)	-1	.	.	1.1	.	.	.
CCN1C(=S)SC(=O)C1=C1C=C(C)N(CCO)C(C)=C1	-0.95	-0.0025	1.8	0.7	54	.	.
CCc1nnc(NC(=O)CSc2nnc(-c3cc4ccccc4cc3O)n2CC)s1	-1.7	2.1	-1	1.8	64	.	.
O=C(N/C(=N\O)c1ccccc1)Nc1ccc(Cl)cc1	-5*	-0.36	-3.5*	1	75	487	210
Cc1nn(Cc2ccc(F)cc2)c(C)c1NC(=O)c1cc(-c2ccc3c(c2)OCO3)on1	0.045	0.55	-0.11	1.1	106	.	.
CCOC(=O)c1cnc(SCc2ccccc2)nc1N	-0.44	-0.17	-0.43	0.8	64	.	.
c1ccc2c(-c3nc4ncccc4o3)cccc2c1	.	1.4	0.36	0.7	56	.	.
Cc1cc2nc(SCCN3CCCC3)[nH]c2cc1C	1.8	0.56	-1.9*	1.2	81	440	185
COc1ccc(OCC(O)CNC(=O)c2ccc(Br)cc2)cc1 (centres undefined)	-1.6	0.72	0.55	1	97	.	.
COc1ccc(NC(=O)CCOc2ccccc2)cc1	-0.11	.	.	1.1	.	.	.
O=C(Nc1ccc(S(=O)(=O)Nc2nccs2)cc1)C1CCCCC1	0.33	0.72	-13*	1.1	85	682	209
Cc1cc(C)cc(OCC(=O)Nc2ccc(N3CCCC3)cc2)c1	-1.6	-0.37	-7.6*	1.3	86	155*	243
CCOc1ccc(N2C(=O)CC(N)C2=O)cc1 (centres undefined)	0.91	-0.54	-0.21	.	153	.	.
COCc1cc(CN2CCCC2)c(O)c2ncccc12	1.8	-1.2	-0.42	1.3	126	.	.
COc1ccc(NC(=O)c2ccc(Cl)c(S(=O)(=O)N3CCc4ccccc4C3)c2)cn1	-3.3	0.24	-1.5*	1.5	67	681	210
CC(C)c1ccc(O)c(N)c1	-0.055	0.53	-2.6*	1	91	697	208
CCN(CC)S(=O)(=O)c1ccc(NS(=O)(=O)c2cccc(C)c2)cc1	-4.6*	-0.13	-2.6*	1.1	103	581	251
Cc1ccc(CNC(=O)C(C)OC(=O)c2cccs2)cc1 (centres undefined)	1.1	.	.	1.1	.	.	.
O=C(OCc1ccc(Cl)cc1Cl)c1ccncc1	-1	.	.	1.1	.	.	.
N#CC1=C(N)SC(N)=C(C#N)C1CCc1ccccc1	-2.3	1.2	-4.6*	1.2	102	683	260
N#CCCn1c(SCC(=O)N2CCN(S(=O)(=O)c3ccccc3)CC2)nc2ccccc21	0.64	-2.1	-10*	1.4	112	199*	227
COc1ccccc1N1CCN(C(=O)Cc2cccs2)CC1	0.55	-0.43	-1.9*	1.2	120	544	200
